Each structure is given as a SMILES string. Hit rate of the full screen: of about 2,100 compounds, about 760 (36%) were called active. Not all results are given here. Unmarked numbers belong to inactive results.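 Rule for the calls: active = thallium-flux fluorescence traces judged by eye to show enhanced or reduced glutamate response, manual score 1 or -1, so both directions (some results past the limit were not filed as active); inactive = the rest, including fluorescent or raised-baseline compounds.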

This assay is described as follows: thallium influx changes without GIRK channels – cell-based, HEK-293 rmGlu8, no GIRK, thallium flux, counter-screen for GIRK activator project, confirmation (AID 623868).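 Note: extra codes mark interference with 3 for fluorescent and 4 for baseline rise.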 The note with it: thallium flux fluorescence, at 10 µM, actives lie on both sides, codes: 1 enhancer, -1 blocker, 0 none, thallium stimulus containing EC20 glutamate. Background: Counterscreens check selectivity or assay interference.
Turning to `CN1CCN(CC(=O)N2c3ccccc3C(C)(c3ccc(Cl)cc3)CC2(C)C)CC1` (stereo not given), the manual score is 0. `CCCCn1c(-c2csc(C(C)C)c2)n[nH]c1=S`: the manual score was 1 (active). Consider `Cc1cs/c(=N\N=C\c2cccc([N+](=O)[O-])c2)n1Cc1ccco1`, for which the manual score was 0. For `COc1cccc2sc(Nc3nnc(-c4cccs4)o3)nc12` the value was 1 (active); for `CSc1cccc(NC(=O)CN(c2ccc(C)cc2C)S(C)(=O)=O)c1`, 0; for `Cc1ccccc1CNS(=O)(=O)c1ccc2c(c1)OCCO2`, 0.

In the case of `CC12CCC(C(=O)N(CSC(=S)N/N=C\c3ccccc3Cl)C1=O)C2(C)C` (stereo not given), the manual score is 1 (active). For `COc1cc(/C=C2\SC(=S)NC2=O)ccc1OS(=O)(=O)c1ccccc1` the value was 1 (active); for `Cc1ccc(NC(=O)Cc2c(Cl)cccc2Cl)cc1S(=O)(=O)N(C)C`, 0; for `CCN(C(=O)CN1CCN(c2ccccc2O)CC1)c1c(N)n(Cc2ccccc2)c(=O)[nH]c1=O`, 0.

As to `Cn1cccc1CNC1CCCC1`, the manual score was 0. `Cc1cc(Cl)ccc1OCC(=O)Nc1ccccc1N1CCOCC1`: the manual score is 0. Regarding `CCCn1c(C)cc(/C=C(\C#N)C(=O)OCC(=O)Nc2cccc(OC)c2)c1C`, the manual score is 0. In the case of `O=c1[nH]c2ccc(Cl)cc2c(=O)n1Cc1ccco1` it was 0; in that of `CCc1cc2cccc(C)c2nc1SCC(=O)c1ccc(NC(C)=O)cc1`, 1 (active). For `CC(/C=N/n1c(C2CCCCC2)n[nH]c1=S)=C\c1ccccc1` the value was 1 (active); for `CCOc1ccc(-n2c(SCc3nc(-c4cccs4)no3)nnc2-c2ccncc2)cc1`, 0; for `COc1ccc2nc(N=Nc3ccc(O)c4ccccc34)sc2c1`, 0. As to `Cc1ccc(OCC(=O)N/N=C/c2cccn2C)cc1`, the manual score was 0. For `CC(C)CNC(=S)NC(=O)c1ccc([N+](=O)[O-])cc1` the value was 1 (active). For `C=CCSc1nc2sc3c(c2c(=O)n1CC)CCc1ccccc1-3` the value was 1 (active); for `C=CCOc1ccc(/C(O)=C2/C(=O)C(=O)N(CCCN3CCOCC3)C2c2ccccc2)cc1` (stereo not given), 0. For `S=C(Nc1cccc(Cl)c1)Nc1cccc2cnccc12` the value was 0.

In the case of `COc1ccc(C(CCNCc2ccccc2F)c2ccc(F)cc2)cc1` (stereo not given), the manual score was 0. In the case of `O=C(Cc1ccccc1)NC(=S)Nc1cccc(C(F)(F)F)c1`, the manual score is 0. For `N[C@@H](Cc1ccccc1)c1nnc(SCc2ccccc2F)o1` the value was 0; for `Cc1ccc(C)c(NC(=S)NNC(=O)c2csc3c2CCCC3)c1`, 1 (active).

Consider `O=C(NC(=S)N1CCN(c2ccc(C(F)(F)F)cc2[N+](=O)[O-])CC1)c1cccs1`, for which the manual score is 1 (active). In the case of `S=C(Nc1ccc(Oc2ccccc2)cc1)NC1CCCC1` it was 0; in that of `CCOC(=O)c1c(C)[nH]c(=S)c(C#N)c1-c1ccc(Cl)cc1`, 0.5; in that of `CCOC(=O)C(C(=O)OCC)c1cc(Br)c2noc3c2c1C(=O)c1ccccc1-3`, 3.

Regarding `CC(C)(C)S(=O)(=O)c1ccc(S(=O)(=O)C(C)(C)C)s1`, the manual score was 0.

On to `Cc1oc(-c2ccccc2)nc1CS(=O)CC(=O)O` (stereo not given), for which the manual score was 1 (active).

For `CCOC(=O)c1cc(NC(=O)SCC(=O)O)c(C)nc1C`, the manual score is 0. In the case of `COC(=O)c1ccc(NC(=S)NC(=O)c2cc(-c3ccccc3)nc3ccccc23)cc1` it was 1 (active).
